# According to the antibiotic and cytotoxicity screens of Wong et al. (2023):
# Screen size: about 39,000 compounds; about 3,300 (8.5%) were called active. Many of the other results were omitted from the sample, so actives are more common in it than they were.
# System: HepG2
# Assay: cytotoxicity call (relative viability < 0.9)
# Conditions: 10 µM
row,Compound,cytotoxicity call
1,Cc1noc(C)c1S(=O)(=O)Nc1ccc2c(c1)CC(=O)N([C@H](C)CO)C[C@H](C)[C@@H](CN(C)Cc1ccc(-c3ccccc3)cc1)O2,active
2,O=C(Cc1ccncc1)NCC[C@@H]1CC[C@H](NC(=O)C2CCOCC2)[C@H](CO)O1,inactive
3,CN(C)c1ccc(C(=C2C=CC(=[N+](C)C)C=C2)c2ccc(N(C)C)cc2)cc1.[Cl-],active
4,O=C1O[C@H](c2ccccc2)[C@H](c2ccccc2)N2[C@H]1[C@@H](C(=O)N1CCCCCCC1)[C@]1(C(=O)Nc3ccc(C#CC4=CCCCC4)cc31)[C@H]2c1ccc(O)cc1,inactive
5,C[C@@H]1CN([C@@H](C)CO)C(=O)c2cccc(NC(=O)c3ccc(-c4nccs4)cc3)c2O[C@H]1CN(C)Cc1ccc(C(F)(F)F)cc1,inactive
6,COC(=O)CNC(=O)/C=C/c1ccc(OC)cc1,inactive
7,COCCN1C(=O)C2=C(C1=O)[C@H]1N(C)c3ccccc3[C@@]13C[C@@H](CO)N(C(C)=O)C3=N2,inactive
8,Cc1cccc(=O)n1CCCCN,inactive
9,COC(=O)[C@@H](N)c1cccc(Cl)c1,inactive
10,CC(C)C1=CC2=CCC3C(C)(C(=O)O)CCCC3(C)C2CC1 (configuration not stated),inactive
11,Cc1ccc(S(=O)(=O)N(C)C[C@H]2Oc3c(NC(=O)NC(C)C)cccc3C(=O)N([C@@H](C)CO)C[C@@H]2C)cc1,inactive
12,C[C@@H]1CN([C@@H](C)CO)C(=O)c2cc(N(C)C)ccc2O[C@@H](C)CCCCO[C@@H]1CN(C)C(=O)Nc1ccc(C(F)(F)F)cc1,active
13,COc1ccc(NC(=O)Nc2ccc3c(c2)C(=O)N([C@@H](C)CO)C[C@@H](C)[C@@H](CN(C)S(=O)(=O)c2ccc(OC)cc2)OCCCC[C@H](C)O3)cc1,inactive
14,COc1ccc(N2C(=O)C[C@@H](c3ccc(Br)cc3)[C@H]2C(=O)Nc2cccc3cccnc23)cc1,inactive
15,COc1ccc(NC(=O)Nc2ccc3c(c2)C(=O)N([C@@H](C)CO)C[C@@H](C)[C@@H](CN(C)Cc2ccc4c(c2)OCO4)OCCCC[C@@H](C)O3)cc1,inactive
16,C[C@H](CO)N1C[C@H](C)[C@H](CN(C)C(=O)Nc2ccc(C(F)(F)F)cc2)Oc2ccc(NC(=O)Cc3ccccc3)cc2CC1=O,inactive
17,COc1cc2c(cc1OC)Cc1cc(OC)c(OC)cc1Cc1cc(OC)c(OC)cc1C2,inactive
18,COc1ccc(NC(=O)Nc2ccc3c(c2)C(=O)N([C@H](C)CO)C[C@H](C)[C@@H](CN(C)C(=O)CCC(F)(F)F)OCCCC[C@@H](C)O3)cc1,inactive
19,CC(C)N1C[C@H](C)[C@@H](CN(C)Cc2ccc(Oc3ccccc3)cc2)Oc2c(NC(=O)c3ccncc3)cccc2C1=O,inactive
20,COc1c2ccoc2nc2c(OC)c(OCC(O)C(C)(C)O)ccc12 (configuration not stated),active
21,CCCCCCCCCC(=O)N[C@H]1[C@H](Oc2c3cc4cc2Oc2ccc(cc2Cl)[C@@H](O[C@@H]2O[C@H](CO)[C@@H](O)[C@H](O)[C@H]2NC(C)=O)[C@@H]2NC(=O)[C@H](NC(=O)[C@@H]4NC(=O)[C@H]4NC(=O)[C@@H](Cc5ccc(c(Cl)c5)O3)NC(=O)[C@@H](N)c3ccc(O)c(c3)Oc3cc(O)cc4c3)c3ccc(O)c(c3)-c3c(O[C@H]4O[C@H](CO)[C@@H](O)[C@H](O)[C@@H]4O)cc(O)cc3[C@H](C(=O)O)NC2=O)O[C@H](CO)[C@@H](O)[C@@H]1O,inactive
22,O=c1nc[nH]c2c1ncn2[C@@H]1C[C@@H](O)[C@H](CO)O1,inactive

row,Compound,cytotoxicity call
1,Cc1ccc(S(=O)(=O)N(C)C[C@@H]2OCCCC[C@H](C)Oc3ccc(NC(=O)NC4CCCCC4)cc3C(=O)N([C@H](C)CO)C[C@@H]2C)cc1,inactive
2,O=C1CN(S(=O)(=O)Cc2ccccc2)C[C@@H]2[C@H](c3ccc(C#Cc4cccc(F)c4)cc3)[C@H](CO)N12,active
3,C[C@H](CO)N1C[C@H](C)[C@@H](CN(C)C(=O)Nc2ccc3c(c2)OCO3)Oc2c(NC(=O)C3CCOCC3)cccc2C1=O,inactive
4,O=C(O)CCN=C1NC(=O)CS1,active
5,C[C@@H]1CN([C@H](C)CO)S(=O)(=O)c2ccc(-c3ccc(F)cc3)cc2O[C@H]1CN(C)S(C)(=O)=O,inactive
6,COc1ccc(S(=O)(=O)Nc2ccc3c(c2)C(=O)N([C@H](C)CO)C[C@H](C)[C@H](CN(C)C(=O)Nc2ccc(C(F)(F)F)cc2)OCCCC[C@@H](C)O3)cc1,inactive
7,OC[C@H]1O[C@H](C#Cc2ccccc2)C=C[C@@H]1O,inactive
8,C[C@@H]1CN([C@H](C)CO)C(=O)Cc2cc(NC(=O)NC3CCCCC3)ccc2O[C@H]1CN(C)Cc1ccc(Cl)c(Cl)c1,inactive
9,COc1ccc(C(=O)Nc2cccc(CN3C(=O)[C@@]4(O[C@@H](CC(=O)N(CCO)Cc5ccccc5)[C@H]([Si](C)(C)c5ccc(OC)cc5)[C@H]4C)c4ccccc43)c2)cc1,active
10,CC(C)NC(=O)Nc1ccc2c(c1)C(=O)N([C@@H](C)CO)C[C@@H](C)[C@H](CN(C)C(=O)Nc1ccc(F)cc1)OCCCC[C@@H](C)O2,inactive
11,C[C@@H]1CN([C@@H](C)CO)C(=O)c2cccc(NC(=O)Nc3ccc(C(F)(F)F)cc3)c2O[C@H]1CN(C)C(=O)NC1CCCCC1,active
12,N[C@H](C(=O)O)[C@H](O)c1ccc(O)c(O)c1,inactive
13,C[C@H](CO)N1C[C@H](C)[C@H](CN(C)Cc2cccc3c2OCCCO3)OCc2cn(nn2)CCCC1=O,inactive
14,C[C@@H]1CN([C@@H](C)CO)C(=O)c2cc(NC(=O)Nc3ccc4c(c3)OCO4)ccc2O[C@H]1CN(C)Cc1ccc(Cl)c(Cl)c1,active
15,C[C@@H]1CCCCO[C@@H](CN(C)Cc2ccccc2)[C@H](C)CN([C@H](C)CO)C(=O)c2cc(NC(=O)Nc3ccc(F)cc3)ccc2O1,inactive
16,C[C@@H]1CN([C@@H](C)CO)C(=O)c2cc(NS(=O)(=O)c3cccs3)ccc2O[C@@H](C)CCCCO[C@@H]1CN(C)Cc1ccc(C(F)(F)F)cc1,inactive
17,CC(C)NC(=O)N(C)C[C@H]1Oc2c(NC(=O)Nc3ccc4c(c3)OCO4)cccc2C(=O)N([C@@H](C)CO)C[C@H]1C,inactive
18,C[C@@H]1CN([C@H](C)CO)C(=O)c2cc(NS(=O)(=O)c3ccc(Cl)cc3)ccc2O[C@@H](C)CCCCO[C@H]1CN(C)Cc1ccc(Cl)c(Cl)c1,active
19,CN(C)CCCNC(=O)C[C@@H]1CC[C@@H]2[C@H](COc3ccc(NC(=O)NC4CCCC4)cc3C(=O)N2C)O1,inactive
20,O=C(CCCCCC(=O)Nc1ccccc1O)N/N=C/[C@H](O)[C@@H](O)[C@H](O)[C@H](O)CO[C@H]1O[C@H](CO)[C@H](O)[C@H](O)[C@H]1O,inactive
21,COCC(=O)N(C)C[C@@H]1Oc2cc(C#C[C@@H](C)O)ccc2S(=O)(=O)N([C@H](C)CO)C[C@@H]1C,inactive
22,CC[C@@H](NC)C(=O)O,inactive

row,Compound,cytotoxicity call
1,CCS(=O)(=O)N1CC[C@]2(CC1)CN([C@@H](CO)c1[nH]c3cc(ccc3c12)OC)C(=O)c1ccc(cc1)F,inactive
2,C[C@H](CO)N1C[C@H](C)[C@H](CN(C)S(=O)(=O)c2ccc(F)cc2)Oc2c(NC(=O)Nc3cccc4ccccc34)cccc2C1=O,inactive
3,CC(C)N(C[C@H]1O[C@@H](n2cnc3c(N)ncnc32)[C@H](O)[C@@H]1O)[C@H]1C[C@@H](CCc2nc3ccc(C(C)(C)C)cc3[nH]2)C1,active
4,C[C@@H]1CCCCO[C@@H](CN(C)Cc2ccc(Cl)c(Cl)c2)[C@H](C)CN([C@@H](C)CO)C(=O)c2cc(NC(=O)Nc3ccccc3)ccc2O1,inactive
5,C[C@H](CO)N1C[C@H](C)[C@H](CN(C)Cc2ccc(Cl)c(Cl)c2)Oc2ccc(NC(=O)NC3CCCCC3)cc2C1=O,inactive
6,C[C@H](CO)N1C[C@H](C)[C@@H](CN(C)CC2CCCCC2)OCCCC[C@H](C)Oc2ccc(NC(=O)Cc3ccccc3)cc2C1=O,inactive
7,CC(C)NC(=O)Nc1ccc2c(c1)C(=O)N([C@@H](C)CO)C[C@@H](C)[C@H](CN(C)C(=O)Nc1ccc(F)cc1)OCCCC[C@H](C)O2,inactive
8,C[C@@H]1CCCCO[C@H](CN(C)C(=O)Nc2ccc(C(F)(F)F)cc2)[C@@H](C)CN([C@H](C)CO)C(=O)c2cc(NS(=O)(=O)c3cn(C)cn3)ccc2O1,inactive
9,Cc1ccc(NC(=O)Nc2cc(C(F)(F)F)ccc2F)cc1Nc1ccc2c(c1)NC(=O)/C2=C\c1ccc[nH]1,active
10,O=C(NCC(=O)N1CCOCC1)c1ccccc1,inactive
11,COc1ccc([C@@H]([C@H](Cc2ccccc2)OC(C)=O)N2C[C@@H](CC(=O)N(C)C)[C@@H]3C(=NO[C@H]3c3ccccc3)[C@@H]2Cc2ccccc2)cc1,inactive
12,C[C@@H]1CN([C@@H](C)CO)C(=O)c2cc(NC(=O)Nc3ccccc3)ccc2O[C@H]1CN(C)S(=O)(=O)c1cn(C)cn1,inactive
13,C[C@@H]1CCCCO[C@H](CN(C)C(=O)Nc2ccc(F)cc2)[C@@H](C)CN([C@H](C)CO)C(=O)c2cc(NC(=O)Nc3ccccc3)ccc2O1,inactive
14,O=C(O)c1ccc(CNc2cn[nH]c(=O)n2)cc1,inactive
15,C[C@@H]1CN([C@@H](C)CO)C(=O)c2cc(NC(=O)c3ccncc3)ccc2O[C@@H](C)CCCCO[C@H]1CN(C)C(=O)C1CCCCC1,inactive
16,COCC#Cc1cnc2c(c1)C(=O)N([C@H](C)CO)C[C@H](C)[C@H](CN(C)C(=O)c1cnccn1)O2,active
17,CO[C@@H](C(=O)N(C)C[C@@H]1OCc2ccccc2-c2c(n(C)c3ccccc23)C(=O)N([C@H](C)CO)C[C@@H]1C)c1ccccc1,inactive
18,N[C@H](c1ccc2c(c1)OCCO2)c1ccco1,inactive
19,CO[C@H]1CN(C)C(=O)c2ccc(NS(C)(=O)=O)cc2OC[C@@H](C)N(C(=O)CN(C)C)C[C@@H]1C,inactive
20,C[C@H](CO)N1C[C@H](C)[C@H](CN(C)Cc2ccccc2)OCCCC[C@H](C)Oc2ccc(NC(=O)Nc3ccc(C(F)(F)F)cc3)cc2C1=O,active
21,CCC(CC)C(=O)N1c2ccccc2Sc2ccccc21,inactive
